Reference: ChEMBL document CHEMBL2218924, “A broad activity screen in support of a chemogenomic map for kinase signalling research and drug discovery” (Biochem J, 2013)

Legend:
[1] = biological target: Death-associated protein kinase 1 (Homo sapiens) (UniProt P53355); conditions: at 10 µM
[2] = biological target: Death-associated protein kinase 2 (Homo sapiens) (UniProt Q9UIK4); conditions: at 1 µM
[3] = biological target: Death-associated protein kinase 2 (Homo sapiens) (UniProt Q9UIK4); conditions: at 10 µM
[4] = biological target: T1, Serine/threonine-protein kinase DCLK2 (Homo sapiens) (UniProt Q8N568); conditions: at 1 µM
T1 sequence (whole entry): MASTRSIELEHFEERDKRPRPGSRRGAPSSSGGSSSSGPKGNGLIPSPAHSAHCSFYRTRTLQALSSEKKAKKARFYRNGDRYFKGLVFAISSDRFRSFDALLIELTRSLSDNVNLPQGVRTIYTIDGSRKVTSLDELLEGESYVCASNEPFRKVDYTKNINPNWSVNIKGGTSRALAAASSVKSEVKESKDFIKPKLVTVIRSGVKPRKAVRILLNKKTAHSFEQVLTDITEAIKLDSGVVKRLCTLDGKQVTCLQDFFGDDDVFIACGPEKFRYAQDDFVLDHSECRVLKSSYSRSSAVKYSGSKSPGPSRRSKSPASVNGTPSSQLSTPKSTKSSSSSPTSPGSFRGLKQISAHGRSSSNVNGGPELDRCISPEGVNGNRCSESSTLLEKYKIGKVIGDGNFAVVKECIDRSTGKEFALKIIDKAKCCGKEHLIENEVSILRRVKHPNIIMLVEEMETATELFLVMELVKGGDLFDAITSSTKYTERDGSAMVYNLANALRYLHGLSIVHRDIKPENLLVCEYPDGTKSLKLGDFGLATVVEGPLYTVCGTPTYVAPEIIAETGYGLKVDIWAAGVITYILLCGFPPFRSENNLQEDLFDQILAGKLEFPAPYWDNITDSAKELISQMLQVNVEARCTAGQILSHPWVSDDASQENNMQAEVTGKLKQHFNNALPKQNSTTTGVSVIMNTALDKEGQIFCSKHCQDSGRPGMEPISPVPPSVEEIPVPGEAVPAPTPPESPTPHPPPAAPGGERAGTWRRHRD

[5] = biological target: T1, Serine/threonine-protein kinase DCLK2 (Homo sapiens); conditions: at 10 µM
[6] = biological target: T2, Discoidin domain-containing receptor 2 (Homo sapiens) (UniProt Q16832); conditions: at 10 µM
T2 sequence (whole entry): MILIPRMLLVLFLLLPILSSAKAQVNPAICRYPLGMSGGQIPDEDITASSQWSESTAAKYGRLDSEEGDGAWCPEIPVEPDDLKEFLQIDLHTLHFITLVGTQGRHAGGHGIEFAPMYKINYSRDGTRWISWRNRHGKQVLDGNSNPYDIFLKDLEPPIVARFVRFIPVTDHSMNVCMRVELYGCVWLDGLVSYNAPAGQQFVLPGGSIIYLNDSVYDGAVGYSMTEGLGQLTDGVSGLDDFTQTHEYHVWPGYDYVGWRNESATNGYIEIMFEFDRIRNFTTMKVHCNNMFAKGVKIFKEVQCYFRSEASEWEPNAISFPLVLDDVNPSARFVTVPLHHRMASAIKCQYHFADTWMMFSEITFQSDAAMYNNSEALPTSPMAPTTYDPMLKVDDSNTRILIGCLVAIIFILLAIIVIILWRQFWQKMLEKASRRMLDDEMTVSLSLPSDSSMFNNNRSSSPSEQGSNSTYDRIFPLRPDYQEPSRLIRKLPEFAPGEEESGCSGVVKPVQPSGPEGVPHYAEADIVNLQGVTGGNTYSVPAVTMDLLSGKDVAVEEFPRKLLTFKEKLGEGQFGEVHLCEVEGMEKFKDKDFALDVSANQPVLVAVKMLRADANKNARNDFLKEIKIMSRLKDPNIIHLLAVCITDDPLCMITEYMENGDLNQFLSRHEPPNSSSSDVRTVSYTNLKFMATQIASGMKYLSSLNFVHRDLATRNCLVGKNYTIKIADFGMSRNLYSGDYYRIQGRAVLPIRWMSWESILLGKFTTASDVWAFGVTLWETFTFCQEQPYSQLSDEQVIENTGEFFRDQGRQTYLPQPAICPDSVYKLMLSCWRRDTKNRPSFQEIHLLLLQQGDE

[7] = biological target: T3, Myotonin-protein kinase (Homo sapiens) (UniProt Q09013); conditions: at 1 µM
T3 sequence (whole entry): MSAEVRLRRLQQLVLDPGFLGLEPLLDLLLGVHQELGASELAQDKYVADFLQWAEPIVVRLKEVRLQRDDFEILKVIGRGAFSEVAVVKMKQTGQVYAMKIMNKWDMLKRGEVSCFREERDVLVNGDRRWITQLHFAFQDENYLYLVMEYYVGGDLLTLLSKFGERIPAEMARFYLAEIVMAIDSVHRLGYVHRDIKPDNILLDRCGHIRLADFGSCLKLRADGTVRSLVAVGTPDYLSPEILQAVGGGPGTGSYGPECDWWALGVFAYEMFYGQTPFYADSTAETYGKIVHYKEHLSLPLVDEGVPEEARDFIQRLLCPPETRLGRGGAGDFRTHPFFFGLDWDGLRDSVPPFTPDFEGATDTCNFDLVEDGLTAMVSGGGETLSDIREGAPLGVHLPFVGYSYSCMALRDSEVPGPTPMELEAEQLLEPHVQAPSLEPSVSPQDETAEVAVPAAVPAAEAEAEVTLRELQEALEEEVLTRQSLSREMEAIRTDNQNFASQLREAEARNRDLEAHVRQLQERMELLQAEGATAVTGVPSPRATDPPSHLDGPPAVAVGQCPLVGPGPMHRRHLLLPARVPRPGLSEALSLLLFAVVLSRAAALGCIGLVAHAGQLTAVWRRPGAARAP

[8] = biological target: T3, Myotonin-protein kinase (Homo sapiens); conditions: at 10 µM
[9] = biological target: T4, Dual specificity tyrosine-phosphorylation-regulated kinase 2 (Homo sapiens) (UniProt Q92630); conditions: at 10 µM
T4 sequence (whole entry): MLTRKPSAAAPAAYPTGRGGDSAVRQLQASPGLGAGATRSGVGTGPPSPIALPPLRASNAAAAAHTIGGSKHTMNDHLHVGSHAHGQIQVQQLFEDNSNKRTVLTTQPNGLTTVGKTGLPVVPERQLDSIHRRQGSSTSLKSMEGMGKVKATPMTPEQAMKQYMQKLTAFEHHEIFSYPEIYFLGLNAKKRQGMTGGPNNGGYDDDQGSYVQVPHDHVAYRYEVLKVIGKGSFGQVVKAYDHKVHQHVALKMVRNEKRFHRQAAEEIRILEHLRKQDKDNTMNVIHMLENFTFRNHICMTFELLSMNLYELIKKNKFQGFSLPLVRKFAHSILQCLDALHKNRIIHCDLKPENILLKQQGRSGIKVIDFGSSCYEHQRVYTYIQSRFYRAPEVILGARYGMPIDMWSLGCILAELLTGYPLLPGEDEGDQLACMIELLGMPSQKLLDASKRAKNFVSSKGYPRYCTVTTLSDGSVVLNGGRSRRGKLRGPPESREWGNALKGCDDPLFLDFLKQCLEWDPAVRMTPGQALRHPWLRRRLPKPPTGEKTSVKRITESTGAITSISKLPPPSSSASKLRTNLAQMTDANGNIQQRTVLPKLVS

[10] = biological target: T5, Ephrin type-A receptor 1 (Homo sapiens) (UniProt P21709); conditions: at 1 µM
T5 sequence (whole entry): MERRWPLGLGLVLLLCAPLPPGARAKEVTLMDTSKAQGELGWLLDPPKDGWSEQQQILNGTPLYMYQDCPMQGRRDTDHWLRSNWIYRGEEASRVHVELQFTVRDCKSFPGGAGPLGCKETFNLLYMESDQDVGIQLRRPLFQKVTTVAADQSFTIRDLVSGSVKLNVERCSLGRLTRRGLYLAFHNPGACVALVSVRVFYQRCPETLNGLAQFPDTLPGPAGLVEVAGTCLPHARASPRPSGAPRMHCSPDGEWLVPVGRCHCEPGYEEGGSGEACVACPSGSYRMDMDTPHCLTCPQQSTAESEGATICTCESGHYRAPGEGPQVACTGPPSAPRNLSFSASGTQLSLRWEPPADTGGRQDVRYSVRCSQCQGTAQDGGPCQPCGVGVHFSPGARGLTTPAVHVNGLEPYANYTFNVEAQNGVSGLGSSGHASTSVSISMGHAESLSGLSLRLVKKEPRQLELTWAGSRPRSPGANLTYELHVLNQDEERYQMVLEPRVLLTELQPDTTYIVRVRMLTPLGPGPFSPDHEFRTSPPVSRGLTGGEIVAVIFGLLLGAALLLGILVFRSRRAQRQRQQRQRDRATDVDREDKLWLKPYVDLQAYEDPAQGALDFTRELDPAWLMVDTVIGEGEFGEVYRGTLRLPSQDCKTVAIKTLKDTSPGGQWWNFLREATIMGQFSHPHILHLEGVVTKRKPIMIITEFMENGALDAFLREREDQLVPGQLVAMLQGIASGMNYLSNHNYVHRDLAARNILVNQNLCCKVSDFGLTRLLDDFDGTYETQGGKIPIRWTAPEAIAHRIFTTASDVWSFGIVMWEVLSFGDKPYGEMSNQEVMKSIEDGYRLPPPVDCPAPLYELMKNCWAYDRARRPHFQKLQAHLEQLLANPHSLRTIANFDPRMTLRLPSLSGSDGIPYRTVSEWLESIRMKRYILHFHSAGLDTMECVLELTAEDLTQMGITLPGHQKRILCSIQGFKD

[11] = biological target: T5, Ephrin type-A receptor 1 (Homo sapiens); conditions: at 10 µM
[12] = biological target: T6, Ephrin type-A receptor 3 (Homo sapiens) (UniProt P29320); conditions: at 1 µM
T6 sequence (whole entry): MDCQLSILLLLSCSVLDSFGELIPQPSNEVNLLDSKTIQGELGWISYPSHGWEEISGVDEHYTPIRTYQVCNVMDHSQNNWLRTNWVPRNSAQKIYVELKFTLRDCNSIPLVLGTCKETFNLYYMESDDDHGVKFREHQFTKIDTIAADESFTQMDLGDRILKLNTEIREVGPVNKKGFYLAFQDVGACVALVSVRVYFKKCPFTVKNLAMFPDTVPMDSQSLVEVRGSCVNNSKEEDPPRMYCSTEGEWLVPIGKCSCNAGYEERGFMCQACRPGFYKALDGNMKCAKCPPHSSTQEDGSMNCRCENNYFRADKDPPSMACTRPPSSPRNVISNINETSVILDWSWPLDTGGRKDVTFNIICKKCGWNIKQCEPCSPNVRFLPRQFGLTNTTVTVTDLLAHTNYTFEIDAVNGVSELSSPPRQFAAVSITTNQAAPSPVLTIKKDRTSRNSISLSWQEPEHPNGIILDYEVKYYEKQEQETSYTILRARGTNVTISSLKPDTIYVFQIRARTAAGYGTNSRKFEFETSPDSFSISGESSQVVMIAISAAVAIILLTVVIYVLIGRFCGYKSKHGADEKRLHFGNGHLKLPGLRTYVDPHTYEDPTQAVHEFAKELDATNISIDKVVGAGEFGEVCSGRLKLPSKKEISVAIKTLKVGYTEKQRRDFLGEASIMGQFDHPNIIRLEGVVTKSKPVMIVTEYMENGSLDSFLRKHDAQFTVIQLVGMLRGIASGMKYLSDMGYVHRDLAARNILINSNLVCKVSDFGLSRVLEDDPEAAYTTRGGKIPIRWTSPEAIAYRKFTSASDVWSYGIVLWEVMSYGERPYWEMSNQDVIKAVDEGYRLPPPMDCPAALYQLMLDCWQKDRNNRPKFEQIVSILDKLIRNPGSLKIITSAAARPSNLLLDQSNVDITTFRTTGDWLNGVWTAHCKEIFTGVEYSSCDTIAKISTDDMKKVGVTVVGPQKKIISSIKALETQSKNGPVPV

[13] = biological target: T7, Serine/threonine-protein kinase 17A (Homo sapiens) (UniProt Q9UEE5); conditions: at 1 µM
T7 sequence (whole entry): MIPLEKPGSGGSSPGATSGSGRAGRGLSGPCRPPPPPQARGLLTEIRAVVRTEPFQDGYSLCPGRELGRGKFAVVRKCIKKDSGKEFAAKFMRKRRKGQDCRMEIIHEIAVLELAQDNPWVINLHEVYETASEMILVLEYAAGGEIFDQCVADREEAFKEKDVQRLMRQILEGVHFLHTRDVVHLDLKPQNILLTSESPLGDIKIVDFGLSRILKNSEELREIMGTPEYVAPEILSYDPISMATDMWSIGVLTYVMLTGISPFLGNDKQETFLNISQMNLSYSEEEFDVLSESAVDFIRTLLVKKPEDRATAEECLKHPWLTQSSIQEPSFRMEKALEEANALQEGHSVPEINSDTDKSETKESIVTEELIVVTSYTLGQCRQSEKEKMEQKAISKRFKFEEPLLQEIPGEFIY

[14] = biological target: T7, Serine/threonine-protein kinase 17A (Homo sapiens); conditions: at 10 µM
[15] = biological target: T4, Dual specificity tyrosine-phosphorylation-regulated kinase 2 (Homo sapiens); conditions: at 1 µM
[16] = biological target: T2, Discoidin domain-containing receptor 2 (Homo sapiens); conditions: at 1 µM

Chain of Death-associated protein kinase 1 (Homo sapiens) (P53355 whole entry, looked up): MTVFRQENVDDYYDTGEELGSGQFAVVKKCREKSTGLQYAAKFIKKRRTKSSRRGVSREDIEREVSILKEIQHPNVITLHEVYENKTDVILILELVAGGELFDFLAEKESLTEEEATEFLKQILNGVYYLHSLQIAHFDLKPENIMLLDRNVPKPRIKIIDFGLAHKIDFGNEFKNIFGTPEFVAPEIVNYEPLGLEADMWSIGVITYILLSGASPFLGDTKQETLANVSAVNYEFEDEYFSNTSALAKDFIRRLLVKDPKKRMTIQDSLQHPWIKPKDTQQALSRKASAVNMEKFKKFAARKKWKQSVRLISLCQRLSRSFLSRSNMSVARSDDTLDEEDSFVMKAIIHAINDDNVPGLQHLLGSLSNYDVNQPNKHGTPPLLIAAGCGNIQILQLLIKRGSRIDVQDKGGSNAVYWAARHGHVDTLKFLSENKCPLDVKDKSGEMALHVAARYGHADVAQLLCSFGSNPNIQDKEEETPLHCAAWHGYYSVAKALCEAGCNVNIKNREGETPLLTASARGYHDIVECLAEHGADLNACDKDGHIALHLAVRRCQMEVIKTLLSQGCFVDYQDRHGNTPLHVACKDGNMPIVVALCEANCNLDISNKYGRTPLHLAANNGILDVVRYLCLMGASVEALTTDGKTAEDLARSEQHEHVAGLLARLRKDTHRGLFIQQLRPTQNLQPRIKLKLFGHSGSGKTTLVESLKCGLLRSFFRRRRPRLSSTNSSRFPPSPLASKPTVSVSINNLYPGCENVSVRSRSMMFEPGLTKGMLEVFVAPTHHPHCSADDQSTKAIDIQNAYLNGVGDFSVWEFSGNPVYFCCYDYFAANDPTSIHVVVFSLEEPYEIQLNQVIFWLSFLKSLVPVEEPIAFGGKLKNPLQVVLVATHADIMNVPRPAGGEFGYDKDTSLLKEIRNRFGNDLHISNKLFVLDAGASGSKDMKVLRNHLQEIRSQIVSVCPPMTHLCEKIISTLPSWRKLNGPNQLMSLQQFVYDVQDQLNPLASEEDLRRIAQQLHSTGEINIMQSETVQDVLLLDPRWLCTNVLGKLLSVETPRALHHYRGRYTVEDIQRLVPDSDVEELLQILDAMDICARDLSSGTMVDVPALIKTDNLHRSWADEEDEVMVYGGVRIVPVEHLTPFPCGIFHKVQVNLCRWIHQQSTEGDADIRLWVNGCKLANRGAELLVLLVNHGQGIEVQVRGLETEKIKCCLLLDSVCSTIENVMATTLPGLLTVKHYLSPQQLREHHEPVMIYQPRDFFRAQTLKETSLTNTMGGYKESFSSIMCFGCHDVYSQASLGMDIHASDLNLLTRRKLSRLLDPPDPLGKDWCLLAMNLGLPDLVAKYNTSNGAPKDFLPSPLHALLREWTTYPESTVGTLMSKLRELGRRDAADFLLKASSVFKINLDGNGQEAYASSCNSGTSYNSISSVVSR
Chain of Death-associated protein kinase 2 (Homo sapiens) (Q9UIK4 whole entry, looked up): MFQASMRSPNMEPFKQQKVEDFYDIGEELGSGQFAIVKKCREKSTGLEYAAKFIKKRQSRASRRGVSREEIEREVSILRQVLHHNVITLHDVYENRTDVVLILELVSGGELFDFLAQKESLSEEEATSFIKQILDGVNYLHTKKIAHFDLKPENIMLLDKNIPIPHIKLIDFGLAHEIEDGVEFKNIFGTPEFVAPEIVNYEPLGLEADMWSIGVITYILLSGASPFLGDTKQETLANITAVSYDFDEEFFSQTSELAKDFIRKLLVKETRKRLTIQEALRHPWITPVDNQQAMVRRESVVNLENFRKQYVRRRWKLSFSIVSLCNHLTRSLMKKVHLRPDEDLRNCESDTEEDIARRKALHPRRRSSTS

Row | SMILES | residual activity [1] [%] | residual activity [2] [%] | residual activity [3] [%] | residual activity [4] [%] | residual activity [5] [%] | residual activity [6] [%] | residual activity [7] [%] | residual activity [8] [%] | residual activity [9] [%] | residual activity [10] [%] | residual activity [11] [%] | residual activity [12] [%] | residual activity [13] [%] | residual activity [14] [%] | residual activity [15] [%] | residual activity [16] [%]
1 | CCCC(=O)Oc1ccc2[nH]c(C(=O)c3cc4ccccc4[nH]3)cc2c1 | 68 | 95 | 104 | 82 | 93 | 101 | 132 | 133 | 102 | 88 | 94 | 107 |  |  |  | 
2 | Cn1c2ccccc2c2c3c(c4c5ccccc5n(CCC#N)c4c21)CNC3=O | 73 | 93 | 105 | 56 | 60 |  | 121 | 114 | 66 |  |  |  | 36 | 36 | 76 | 
3 | O=C1NC(=O)C(c2cn(CCCO)c3ncccc23)=C1c1cnccn1 | 83 | 65 | 59 | 95 | 78 | 96 |  | 82 |  |  |  | 97 | 89 | 67 |  | 93
